Assay outcomes (PubChem)
Calb FLC: C. albicans growth inhibition with fluconazole, primary screen, CaCi-2 strain, Alamar Blue fluorescence | growth inhibition, % (test concentration not listed) | C. albicans CaCi-2 (fluconazole-resistant clinical isolate) + fluconazole, 48 h | AID 1979, 2009 | 300,000 compounds, 0.57% hits;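 active = growth inhibition above about 58% in most replicates, limit read from the data, passing the limit was not always enough; inconclusive = exactly half the replicates above a set limit; inactive = most replicates below a set limit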;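 also: all wells also contain fluconazole at 8 µg/ml as a sub-toxic cotreatment; 0% = median of DMSO wells and 100% = median of geldanamycin control wells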
FAS-TE inh: FAS thioesterase domain inhibitors, primary screen, biochemical, fluorescence intensity, uHTS | recombinant FAS-TE, OMFH fluorogenic substrate, fluorescence endpoint | inhibition, % at 15 µM | 360,000 compounds, 0.67% hits | AID 602261, 2012;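 active = compounds whose normalised, plate-corrected inhibition of enzyme fluorescence in the single-dose primary screen is 50% or more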;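 also: 0% = DMSO with enzyme and 100% = substrate without enzyme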
ATG4B inh: ATG4B protease inhibitors, primary screen, biochemical, fluorescence, uHTS; Cysteine protease ATG4B (Homo sapiens), Q9Y4P1; ATG4B cleavage of LC3-PLA2, NBD-HPC fluorescence, 1 h; inhibition, % at 8.33 µM; 340,000 compounds, 0.51% hits; AID 504462, 2011; in the data active = inhibition above about 40%
Mot1-301 SUMO: yeast Mot1-301 growth rescue at high temperature, primary screen, SUMOylation pathway inhibitor project, S. cerevisiae, ATP luminescence, 38.5C. growth rescue, % at 18.8 µM. S. cerevisiae Mot1-301 growth rescue; percent above DMSO median, 100 means doubled. AID 2716, 2010. 320,000 compounds, 1% hits;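 active = every valid replicate shows activation above 250% relative to neutral control wells; inactive = the rest, any valid replicate at or below 250%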;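 also: OY570 slx delta 5 strain wells were the positive control but not used for scaling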
NadD block: inhibitors of S. aureus NadD, primary screen, biochemical, colorimetric, uHTS. 360,000 compounds, 0.78% hits. Nicotinate-nucleotide adenylyltransferase NadD (Staphylococcus aureus N315). inhibition, % at 20 µM. purified NadD enzyme, colorimetric absorbance read-out; in the data active = inhibition above about 26%
FAS-TE conf: FAS thioesterase domain inhibitors, confirmation, biochemical, fluorescence intensity, single concentration | shares compounds with FAS-TE inh | recombinant FAS-TE, OMFH fluorogenic substrate | inhibition, % at 15 µM | 2,300 compounds, 45% hits;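 active = compounds inhibiting the enzyme by at least 50% at 15 µM in any one of the replicates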;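 also: 0% = enzyme with DMSO only and 100% = wells lacking enzyme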
Starred values were filed as active, the others as inactive; ? = inconclusive; · = no result given. Hits are enriched below; roughly 3.1% of the tested compounds scored in any of these assays.

SMILES	Calb FLC	FAS-TE inh	ATG4B inh	Mot1-301 SUMO	NadD block	FAS-TE conf
O=[N+]([O-])c1cc(S(=O)(=O)Nc2cccc(C(F)(F)F)c2)ccc1-n1nnc2ccccc21	50.3	65.7*	12.1	11.9	0.5	79.6*
CN(Cc1ccccc1)C(=O)COC(=O)c1cc([N+](=O)[O-])ccc1N1CCOCC1	-10.1	91.5*	-3.5	-6.9	-6.2	91.2*
Cc1ccc(S(=O)(=O)c2ccc([N+](=O)[O-])cn2)cc1	-5.9	34.1	1.9	80.2	-7.1	·
O=C1C(CSCc2ccccc2)NC(=S)N1c1ccccc1 (stereo not given)	-11.8	-6.0	-8.0	3.6	10.7	·
Nc1[nH]n2c(=O)cc(-c3ccccc3)nc2c1N=Nc1ccc(S(N)(=O)=O)cc1	50.7	-4.4	-9.0	1.6	25.4	·
CCOC(=O)N=Nc1c2ccccc2c2nc3no[nH]c3nc12	111.6*	87.1*	-4.9	·	0.5	42.7*
O=C(Nc1cccc(C(=O)O)c1)/C(=C\c1cccc([N+](=O)[O-])c1)NC(=O)c1ccc(Br)cc1	·	69.2*	·	·	3.7	75.4*
O=[N+]([O-])c1ccc(O)c(/C=N/Nc2ncnc3c2cnn3-c2ccccc2)c1	37.3	56.3*	9.6	-8.3	17.9	27.7
O=C(c1cccc(F)c1F)N1CCCc2ccccc21	-14.7	0.3	-5.1	-14.4	0.5	·
CC1(C)CC(=O)C=C(c2ccc(COC(=O)Cc3ccccc3)cc2)C1=O	·	73.4*	·	·	2.6	18.7
COc1cccc(C(Nc2ccccn2)c2c(NC(=O)c3ccco3)sc(C)c2C)c1 (stereo not given)	-21.6	54.3*	-6.8	-34.9	5.0	10.6
CC(=O)c1c(C)oc2ccc(N(C(=O)C3CCCCC3)S(=O)(=O)c3cc([N+](=O)[O-])ccc3C)cc12	5.2	80.0*	2.3	6.3	12.5	9.7
COC(=O)c1c(C(=O)OC)c(-c2ccc(C)cc2)n2c1CCC2	14.4	-1.7	0.8	-25.9	-4.6	·
Cc1cc2oc(=O)cc(CN3CCN(S(=O)(=O)/C=C/c4ccccc4)CC3)c2cc1C	3.4	54.1*	-4.8	358.9	14.1	11.6
O=S(=O)(Nc1ccc(-c2csc(-c3ccccc3)n2)cc1)c1ccc(F)cc1	-1.1	57.5*	-11.6	31.2	2.8	0.6
Nc1ccc(C(=O)OCC(=O)N2c3ccccc3Sc3ccccc32)cc1[N+](=O)[O-]	·	66.2*	-1.2	21.2	14.5	24.4
O=C(NN1C(=O)C2C(c3ccccc3)C=CC(c3ccccc3)C2C1=O)c1cccc(Br)c1 (stereo not given)	24.3	53.8*	6.0	-11.1	10.0	45.4*
CO/N=C/C1CCN(c2ncc(C(F)(F)F)cc2Cl)C1=O (stereo not given)	?	-5.0	-2.8	-12.5	-4.3	·
N#Cc1c(N)[nH]c(C(=O)c2ccccc2)c1-c1ccc(Cl)cc1	·	66.7*	·	·	1.4	60.5*
CCN(C(=O)CSc1nnc(-c2ccc(OC)cc2)n1C(C)C)C1CCS(=O)(=O)C1 (stereo not given)	·	-5.6	-8.1	-1.0	3.6	·
CCN(C(=O)COC(=O)CNC(=O)c1ccc(C)cc1)c1c(N)n(Cc2ccccc2)c(=O)[nH]c1=O	·	-6.0	-9.5	-3.4	-1.8	·
CCC(=O)OCCNc1cc(Sc2nc3ccccc3[nH]2)c2nonc2c1[N+](=O)[O-]	·	80.3*	2.6	6.0	3.4	82.6*
CCOC(=O)C1CCCN(S(=O)(=O)c2cc3c4c(c2)CCC(=O)N4CCC3)C1 (stereo not given)	1.8	-8.3	1.6	0.9	-1.6	·
CCC(=O)N/N=C(\C)CC(=O)Nc1ccccc1-c1ccccc1	1.5	-10.2	0.6	-4.7	6.9	·
